This is an account of results in PubChem BioAssay (Tox21).

Test [1] can be described thus: qHTS assay to identify small molecule antagonists of the glucocorticoid receptor (GR) signaling pathway - cell viability counter screen (AID 720693). Also: nearly all actives have a fitted effect of over 55% in size. Background: Quantitative high-throughput screening tests each substance at several concentrations.
The nature of test [2]: qHTS assay for identifying genotoxic compounds that show differential cytotoxicity against isogenic chicken DT40 cell lines with known DNA damage response pathways - wild type cell line (AID 743012). Also: nearly all actives have a fitted effect of over 60% in size. Also: potency is read from the fitted curve at half-maximal effect. In a few lines:
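First, wild type DT40 cells were plated at 300 per well and equilibrated about 0.5 h at 37 C/5% CO2. Next, compounds in DMSO were added and exposure lasted 40 h. Finally, CellTiter-Glo was added for 30 min at room temperature and luminescence recorded.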

A short description of test [3]: qHTS assay for identifying genotoxic compounds that show differential cytotoxicity against isogenic chicken DT40 cell lines with known DNA damage response pathways - Rev3 mutant cell line (AID 743014). Also: nearly all actives have a fitted effect of over 55% in size. Also: potency is read from the fitted curve at half-maximal effect.
The nature of test [4]: qHTS assay for identifying genotoxic compounds that show differential cytotoxicity against isogenic chicken DT40 cell lines with known DNA damage response pathways - Rad54/Ku70 mutant cell line (AID 743015). Also: nearly all actives have a fitted effect of over 60% in size. Also: potency is read from the fitted curve at half-maximal effect.
Test [5] in a line: qHTS assay to identify small molecule antagonists of the androgen receptor (AR) signaling pathway - cell viability counter screen (AID 743033; also: nearly all actives have a fitted effect of over 45% in size).
Test [6] is described as follows: qHTS assay to identify small molecule antagonists of the androgen receptor (AR) signaling pathway using the MDA cell line - cell viability counter screen (AID 743041; also: nearly all actives have a fitted effect of over 45% in size). In a few lines:
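R1881-driven MDA-kb2 AR-luc cells, 3,000/well, were dosed with library compounds for 16 h; cell health came from CellTiter-Fluor fluorescence in the reporter wells.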

Test [7] concerns the target Androgen receptor (Homo sapiens) (UniProt P10275). Kind of test: qHTS assay to identify small molecule antagonists of the androgen receptor (AR) signaling pathway (AID 743035; active = well fitted inhibition curve with a large enough effect in the signal ratio in the repeat runs, not every such curve was filed as active; the % refers to the signal ratio; also: potency is read from the fitted curve at half-maximal effect). An outline of the steps:
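Beta-lactamase FRET read (2 h RT incubation with LiveBLAzer B/G) following 16 h of compound plus R1881 treatment of AR-UAS-bla HEK293 cells, which had been pre-incubated 4 h at 37C.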

Test [8] shares this target. The test can be described thus: qHTS assay to identify small molecule agonists of the androgen receptor (AR) signaling pathway (AID 743036; active = well fitted activation curve with a large enough effect in the signal ratio in the repeat runs, with a control signal flat, not every such curve was filed as active; the % refers to the signal ratio). In a few lines:
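Screening used 2,000 AR-bla HEK293 cells per well, treated 16 h at 37C with test compounds in DMSO alongside positive and DMSO-only controls; beta-lactamase activity was then read by LiveBLAzer B/G FRET fluorescence after 2 h at room temperature.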

Test [9] shares this target. The test can be described thus: qHTS assay to identify small molecule agonists of the androgen receptor (AR) signaling pathway using the MDA cell line (AID 743040; also: nearly all actives have a fitted effect of over 20% in size). An outline of the steps: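 After a 5 h incubation at 37C and 0% CO2, MDA-kb2 reporter cells were dosed with compounds in DMSO and kept 16 h under the same conditions. Luciferase activity was then read as luminescence with ONE-Glo.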

Values joined by “and” are separate entries in the source; they are usually repeats but may differ in a detail not shown here. Equal values may be shown once. Records with an inconclusive call do not appear. A structure can be active in one record and inactive in another. Active and inactive are the calls of the source. Unless noted, calls follow the shape of the dose curve; as a rule, active = well fitted curve in the direction sought with a large enough effect in the repeat runs; inconclusive = weak or mixed curves; inactive = no such curve, though single readings can be large; an effect the other way counts as inactive or inconclusive.

Sequence of Androgen receptor (Homo sapiens) (P10275 whole entry, looked up): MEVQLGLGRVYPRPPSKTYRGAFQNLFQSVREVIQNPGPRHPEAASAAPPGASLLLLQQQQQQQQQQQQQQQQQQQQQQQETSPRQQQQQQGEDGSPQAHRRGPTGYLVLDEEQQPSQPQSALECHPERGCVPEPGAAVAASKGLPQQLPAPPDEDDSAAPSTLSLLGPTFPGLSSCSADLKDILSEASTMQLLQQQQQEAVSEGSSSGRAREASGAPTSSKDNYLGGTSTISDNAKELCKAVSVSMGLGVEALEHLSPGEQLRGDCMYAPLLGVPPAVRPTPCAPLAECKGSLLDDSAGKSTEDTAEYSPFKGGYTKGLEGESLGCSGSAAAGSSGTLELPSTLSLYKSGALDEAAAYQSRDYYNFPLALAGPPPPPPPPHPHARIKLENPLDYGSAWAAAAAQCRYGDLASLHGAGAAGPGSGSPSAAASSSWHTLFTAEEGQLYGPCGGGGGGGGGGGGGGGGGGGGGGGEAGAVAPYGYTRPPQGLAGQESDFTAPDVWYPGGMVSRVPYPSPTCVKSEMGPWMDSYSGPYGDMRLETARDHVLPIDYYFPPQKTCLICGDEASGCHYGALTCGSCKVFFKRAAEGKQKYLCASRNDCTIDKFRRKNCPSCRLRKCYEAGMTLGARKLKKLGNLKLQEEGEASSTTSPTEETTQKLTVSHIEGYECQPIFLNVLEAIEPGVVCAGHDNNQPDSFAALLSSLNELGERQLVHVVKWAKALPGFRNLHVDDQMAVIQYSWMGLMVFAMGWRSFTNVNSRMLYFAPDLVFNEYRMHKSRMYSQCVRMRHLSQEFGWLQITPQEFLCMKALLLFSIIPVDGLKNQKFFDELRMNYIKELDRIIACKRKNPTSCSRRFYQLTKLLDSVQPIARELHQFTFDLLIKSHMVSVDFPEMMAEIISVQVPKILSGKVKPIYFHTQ

For the compound `CNC[C@@H]1CC[C@@H](N)[C@@H](O[C@H]2[C@H](O)[C@@H](O[C@H]3OC[C@](C)(O)[C@H](NC)[C@H]3O)[C@H](N)C[C@@H]2N)O1`, the Potency entry in test [1], in test [2], in test [3], in [4], in test [5] and in test [6] was “inactive” each time.

As to `CCN(CC)CCOc1ccc2nc(N(C)C)sc2c1`, the Potency result in test [1], in test [5] and in test [6] was “inactive” each time. Besides, the Potency is 1.19 µM (active) in test [2], 1.68 µM (active) in test [3] and 2.11 µM (active) in [4].

For the compound `Cc1ccc(/C(=C\CN2CCCC2)c2cccc(/C=C/C(=O)O)n2)cc1`, the Potency entry in test [1], in test [2], in [3], in test [4], in test [5] and in [6] was “inactive” each time.

Turning to `COc1cc([C@@H]2c3cc4c(cc3C(O[C@@H]3O[C@@H]5CO[C@@H](C)O[C@H]5[C@H](O)[C@H]3O)C3COC(=O)[C@@H]32)OCO4)cc(OC)c1OP(=O)(O)O` (stereo partly specified), the Potency result in [1], in test [5] and in [6] was “inactive” throughout. Also, the Potency in test [2] is 531 nM (active) and 750 nM (active); in [3] it was 1.68 µM (active) and 2.37 µM (active); in [4], 53.1 nM (active) and 75 nM (active).

Consider `COc1cc2[nH]c(C)c(CCN3CCN(c4ccccc4)CC3)c2cc1OC`, for which the Potency entry in test [1], in [5] and in test [6] was “inactive” throughout. In addition, the Potency is 18.8 µM (active) in test [2], 26.6 µM (active) in test [3] and 29.8 µM (active) in test [4].

Consider `CC(C(=O)O)c1ccc(C2CCCCC2)c2ccccc12` (stereo unspecified), for which the Potency result in [1], in [2], in [3], in test [4], in [5] and in [6] was “inactive” in each case.

As for `CCC(=O)NS(=O)(=O)c1ccc(-c2c(-c3ccccc3)noc2C)cc1`, the Potency result in [1], in [2], in test [3], in test [4], in test [5] and in test [6] was “inactive” in each case.

Turning to `COC(=O)[C@@H](N)CS`, the Potency entry in test [1], in test [2], in test [3], in test [4], in test [5] and in test [6] was “inactive” throughout.

`N[C@H](CC(=O)O)C(=O)O`: the Potency entry in test [1], in test [2], in test [3], in test [4], in test [5] and in test [6] was “inactive” in each case.

On to `O=C(c1cc2ccccc2o1)N1CCN(Cc2ccccc2)CC1`, for which the Potency entry in test [1], in test [5] and in test [6] was “inactive” each time. Moreover, the Potency was 26.6 µM (active) in test [2], 29.8 µM (active) in [3] and 29.8 µM (active) in test [4].

As to `C[C@H](O)[C@H](O)[C@H]1CNc2nc(N)[nH]c(=O)c2N1`, the Potency entry in [1], in [2], in test [3], in test [4], in [5] and in test [6] was “inactive” each time.

In the case of `O=C(O[C@H]1CN2CCC1CC2)N1CCc2ccccc2[C@@H]1c1ccccc1`, the Potency result in test [1], in test [5] and in test [6] was “inactive” in each case. For the same compound, the values for the Potency in test [2], in test [3] and in test [4] were 11.9 µM (active), 26.6 µM (active) and 26.6 µM (active), respectively.

Regarding `COCC1=C(C(=O)OC(C)OC(=O)OC(C)C)N2C(=O)[C@@H](NC(=O)/C(=N\OC)c3csc(N)n3)[C@H]2SC1` (stereo partly specified), the Potency result in test [1], in [5] and in test [6] was “inactive” throughout. Also, the Potency is 1.68 µM (active) and inactive in test [2]; 2.37 µM (active) and inactive in test [3]; 1.06 µM (active) and inactive in test [4].

As for `COC(=O)C1=C(C)NC(C)=C(C(=O)O[C@H]2CCN(Cc3ccccc3)C2)[C@H]1c1cccc([N+](=O)[O-])c1`, the Potency result in test [1], in test [8] and in [9] was “inactive” in each case. The Potency in test [2] is 10.6 µM (active); in test [3], 18.8 µM (active); in [4] it was 13.3 µM (active); in test [7], 26.8 µM (active).

Regarding `CC(O)[C@@H]1NC(=O)[C@H](Cc2ccccc2)NC(=O)[C@H](C(C)O)NC(=O)[C@H](CCCCN)NC(=O)[C@H](Cc2c[nH]c3ccccc23)NC(=O)[C@H](Cc2ccccc2)NC(=O)[C@H](Cc2ccccc2)NC(=O)[C@H](CC(N)=O)NC(=O)[C@H](CCCCN)NC(=O)[C@@H](NC(=O)CNC(=O)[C@H](C)N)CSSC[C@@H](C(=O)O)NC(=O)[C@H](CO)NC1=O` (stereo partly specified), the Potency entry in [1], in test [2], in test [3], in test [4], in test [5] and in test [6] was “inactive” in each case.

Consider `COc1ccc(/C=C/C(=O)OCCC(C)C)cc1`, for which the Potency result in [1], in test [2], in test [3], in test [4], in test [5] and in test [6] was “inactive” each time.

On to `CCC[C@@]1(CCc2ccccc2)CC(O)=C([C@H](CC)c2cccc(NS(=O)(=O)c3ccc(C(F)(F)F)cn3)c2)C(=O)O1`, for which the Potency result in test [1], in test [2], in [3], in [4], in test [5] and in [6] was “inactive” throughout.

Consider `CCCCCCCCCCCCCCCC(=O)O[C@@H]1[C@@H](O)[C@@H](O)[C@@H]([C@H](NC(=O)[C@@H]2C[C@@H](CCC)CN2C)[C@H](C)Cl)O[C@@H]1SC`, for which the Potency entry in test [1], in [2], in [3], in test [4], in test [5] and in test [6] was “inactive” each time.

On to `CCCCCCCN(CC)CCCC(O)c1ccc(NS(C)(=O)=O)cc1` (stereo unspecified), for which the Potency entry in [1], in test [5] and in test [6] was “inactive” each time. Moreover, the Potency in [2] is 23.7 µM (active); in [3], 26.6 µM (active); in test [4], 26.6 µM (active).

For `CC(C)C[C@H](NC(=O)[C@@H](Cc1c[nH]c2ccccc12)NC(=O)[C@H](Cc1ccc(O)cc1)NC(=O)[C@H](CO)NC(=O)[C@H](Cc1c[nH]c2ccccc12)NC(=O)[C@H](Cc1cnc[nH]1)NC(=O)[C@@H]1CCC(=O)N1)C(=O)N[C@@H](CCCN=C(N)N)C(=O)N1CCC[C@@H]1C(=O)NCC(N)=O`, the Potency entry in test [1], in test [2], in test [3], in test [4], in test [5] and in [6] was “inactive” in each case.
